DAX1 inh-1 – blocks DAX1 repression of SF-1 activated StAR promoter; HEK293T StAR-luciferase reporter, SF-1/DAX-1 repression relief; inhibition, % at 6.8 µM; actives 1.1% (n = 370,000);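 active means inhibition above the mean over all tested compounds plus 3 SD, cut at about 3.6% in these data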;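 further: 0% = DAX-1 cells with DMSO and 100% = cells lacking DAX-1 with DMSO; higher inhibition means more luminescence from relief of DAX-1 repression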
hcDAF12 agonist – activators of H. contortus DAF-12 nuclear receptor | HEK293 hcDAF-12 lit1-tk-luc reporter, luminescence; 0% DMSO, 100% Δ7-dafachronic acid | activation, % at 6.8 µM | actives 1.4% (n = 370,000) | AID 652067;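 active means activation above the mean of all tested compounds plus 3 SD, cut at about 5.5% in these data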;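 further: 100% = response to 3 µM Δ7-dafachronic acid high control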
SMARCA2 activ – activators of SMARCA2 function | MG213 cells, MMTV-luciferase reporter, dexamethasone, overnight | activation, % at 9.1 µM | actives 1% (n = 370,000); in the data active means activation above about 7.8%;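 further: 0% = vehicle wells and 100% = reference activator wells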
hgDAF-12 ag – agonists of H. glycines DAF-12 nuclear receptor; HEK293 GAL4-hgDAF12 UAS-luciferase reporter, agonist luminescence; normalized to butyrate control; activation, % at 6.8 µM; actives 1.8% (n = 370,000); AID 687014;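 active means activation above a cutoff set at the mean of all screened compounds plus 3 SD, cut at about 10% in these data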;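 further: 0% = DMSO wells and 100% = sodium butyrate wells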
DAX1 inh-2 – NR0B1 (DAX1) inhibition; P51843; HEK293 Gal4-DAX1 luciferase reporter, luminescence; inhibition, % at 6.75 µM; actives 0.99% (n = 340,000);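 active means inhibition above the mean over all tested compounds plus 3 SD, cut at about 4.2% in these data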;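 further: 0% = DAX1-transfected cells with DMSO and 100% = empty-vector control cells with DMSO; inhibition shows as a rise in luminescence from relieved DAX1 repression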
Target sequence (P51843 207-470 limits assumed): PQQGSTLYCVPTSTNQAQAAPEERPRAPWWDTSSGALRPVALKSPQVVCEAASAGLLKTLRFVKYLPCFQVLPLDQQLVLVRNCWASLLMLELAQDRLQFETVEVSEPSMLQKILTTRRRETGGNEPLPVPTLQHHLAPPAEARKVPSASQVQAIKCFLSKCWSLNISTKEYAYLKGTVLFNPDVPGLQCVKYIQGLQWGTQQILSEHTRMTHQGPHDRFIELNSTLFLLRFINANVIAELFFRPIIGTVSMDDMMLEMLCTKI
ssDAF12 agonist – activates DAF-12 receptor from parasite S. stercoralis; actives 1% (n = 370,000); HEK293 ssDAF-12/GRIP1 lit1-tk-luc reporter, luminescence; % of 3 µM dafachronic acid response; activation, % at 6.8 µM;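 active means activation above the mean over all tested compounds plus 3 SD, cut at about 0.9% in these data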;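 further: 0% = DMSO-only wells and 100% = 3 µM delta7-dafachronic acid wells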
* hit, by the source's call; / = no result shown. Rows were chosen to be rich in hits. Some 4.8% of all compounds tested hit in one or more screens of this group.

SMILES | DAX1 inh-1 | hcDAF12 agonist | SMARCA2 activ | hgDAF-12 ag | DAX1 inh-2 | ssDAF12 agonist
Cc1cc(C)n2nc3ccccc3c2n1 | 0.5 | 2.9 | -1.2 | -0.1 | -0.9 | -0.2
COc1cc(OC)cc(-c2nc(-c3cccs3)no2)c1 | 1.1 | 1.1 | -1.1 | 3.5 | 0.3 | -0.5
C=CCC1(CC=C)CCCN1C(=O)c1ccc2oc(CCCC)nc2c1 | 1.0 | 6.3* | 0.7 | 11.6* | 4.9* | -0.3
CC1(C)C/C(=N\NC(=S)Nc2ccccc2F)c2cc(O)ccc2O1 | -1.2 | -1.8 | -3.2 | -2.5 | -2.2 | -1.8
Cc1cc(OCC(=O)N2CCC(C(=O)O)CC2)c2c(C)c(C)c(=O)oc2c1 | -0.4 | -0.9 | 1.4 | 3.6 | 1.4 | -0.9
O=C(OCC#CCSc1nnc(-c2ccc(Br)cc2)o1)c1cccs1 | 0.1 | 1.4 | -0.3 | 1.2 | 0.1 | 1.0*
COc1ccc(-c2c(Sc3ccccc3)c3cc(-c4ccc(OC)c(F)c4)ccc3n2C)cc1 | -2.0 | -3.0 | -2.0 | -4.2 | / | -1.6
COc1ccccc1OCc1nc2ccccc2[nH]1 | 2.6 | 2.8 | 3.3 | 8.1 | 7.3* | -0.3
Cc1ccc(S(=O)(=O)NN=C2CCc3ccccc32)cc1 | 0.3 | 3.8 | -2.8 | 4.6 | 1.1 | 1.6*
COC(=O)c1sc(-c2ccc(Cl)cc2)cc1NC(=O)COCC(=O)O | -0.2 | 0.5 | -0.4 | 1.5 | -0.5 | -1.2
COc1ccc(NC(=O)c2oc3ccccc3c2C)c(OC)c1 | -0.1 | 2.3 | 1.5 | 2.5 | 0.2 | -0.2
Cc1c(NC(=S)NC(=O)C(c2ccccc2)c2ccccc2)cccc1C(=O)O | 0.1 | -0.8 | -2.1 | -3.4 | -2.0 | -1.5
Oc1ccc(Br)cc1-c1cc(-c2ccccc2F)[nH]n1 | 0.5 | 5.8* | 3.0 | 4.9 | 0.2 | 0.4
COc1cnn(-c2ccc(C)cc2)c(=O)c1Cl | 0.8 | 2.7 | 3.1 | 11.7* | 0.2 | -1.0
CC(=O)Nc1cccc(-c2ccnc3c2CC(C)(C(=O)NCCc2ccccc2)O3)c1 (stereo not drawn) | 0.2 | 1.5 | 0.4 | -1.8 | / | -0.5
Cc1ccc(Cc2c(-c3ccc(F)cc3)nc3c(Cl)cc(C(F)(F)F)cn23)cc1 | -0.2 | 2.1 | 0.6 | 0.6 | / | -0.6
CCc1ccc(NC(=O)C(C)n2nc(C)c([N+](=O)[O-])c2C)cc1 (stereo not drawn) | -1.1 | -1.4 | -2.7 | 1.5 | 0.2 | -1.8
COc1ccc(C(=O)COC(=O)c2ccco2)cc1 | 0.4 | 1.3 | 7.6 | 9.9 | 2.0 | 0.2
CC(=O)Nc1ccc(CNc2ncnc3ccc(-c4c(C)noc4C)cc23)cc1 | 1.7 | 6.3* | -0.8 | -0.8 | 3.8 | 1.2*
CC1CCCN(S(=O)(=O)c2cc(C(=O)NCCc3ccc(S(N)(=O)=O)cc3)ccc2Cl)C1 (stereo not drawn) | -7.7 | -3.7 | -5.8 | -9.7 | -1.9 | -2.4
CCn1cc(C(=O)NCCCN2CCN(C)CC2)c(=O)c2cc(S(=O)(=O)N3CCc4ccccc4C3)ccc21 | -0.4 | 1.2 | -2.2 | -1.9 | 2.9 | 1.5*
Cc1ccc(/C=N/n2c(C)nnc2C)o1 | 0.3 | 4.0 | 0.6 | 0.9 | 4.3* | 0.5
S=C(NCCN1CCOCC1)Nc1ccc(Nc2ccccc2)cc1 | -0.9 | 0.0 | -2.5 | 2.4 | -0.9 | -0.9
CCCNC(=O)C1(C)CCN1C(=O)Cc1ccc(C(C)C)cc1 (stereo not drawn) | 0.4 | -0.8 | -1.1 | 0.0 | / | -1.5
Oc1c(/C=N/Nc2cccc3cccnc23)ccc2ccccc12 | 1.2 | 1.1 | 1.2 | -0.2 | 1.3 | 0.0
SMILES | DAX1 inh-1 | hcDAF12 agonist | SMARCA2 activ | hgDAF-12 ag | DAX1 inh-2 | ssDAF12 agonist
CN(C)c1ccc(/C=C(\C#N)c2ccccn2)cc1 | 1.9 | 0.7 | -0.3 | 0.0 | -4.1 | -1.2
CN1CCN(C(=S)c2ccc(-c3cccc(Cl)c3Cl)o2)CC1 | 3.3 | 3.9 | 3.0 | 12.0* | 2.3 | 0.1
O=C(CN1CCCC1)Nc1ccc(-c2nc3cc(NC(=O)CN4CCCC4)ccc3o2)cc1 | -0.2 | 2.2 | 7.6 | 5.6 | 5.8* | -1.6
CCc1nc2ccc(C(=O)NCC3CCCCC3)cn2c1N(CCC(C)C)CCN(C)C | 0.3 | -1.6 | -0.8 | -1.1 | / | -1.1
O=S(=O)(c1cccs1)N1CCC(CO)(Cc2cccc(F)c2)CC1 | 0.4 | -1.7 | 0.8 | -1.8 | -0.7 | -1.7
Cc1ccc(C(=O)Nc2cc3c(oc2=O)CCCC3=O)cc1 | 2.4 | 4.0 | 3.4 | 11.2* | 3.0 | 0.4
COc1cccc(C(=O)NCC(=O)OCC(=O)NC2CCCCC2)c1 | 0.4 | -0.5 | 0.3 | -0.6 | 0.9 | 1.3*
O=C(NNC(=O)c1cccs1)c1csc(N2CCOCC2)n1 | 0.3 | -0.9 | -2.3 | 1.7 | 0.0 | 1.2*
CCCn1c(SCC(=O)N2CCCC(C)C2)nnc1-c1ccccn1 (stereo not drawn) | -0.4 | -0.8 | -2.4 | -2.8 | -0.2 | -1.5
COc1ccc2c(C)cc3nncn3c2c1 | 0.0 | 1.2 | 4.4 | -0.4 | 4.2* | -0.7
CCOC(=O)c1nn(-c2ccc(Cl)cc2)cc1O | 1.8 | 1.8 | 4.7 | 7.4 | 8.9* | -1.0
CC(=O)c1ccc(Nc2nc(C(C)N)cs2)cc1 (stereo not drawn) | 0.0 | -0.4 | -1.8 | -1.4 | / | -1.6
Cc1cccc(NC(=O)c2cc3ccccc3oc2=O)c1 | 1.3 | 4.0 | 4.3 | 11.0* | 4.3* | 0.1
COc1cc2c(cc1[N+](=O)[O-])n(C(C)C)c(=O)n2C(C)C | -0.1 | -2.3 | 3.6 | -3.8 | 5.5* | -0.9
N#Cc1ccccc1NC(=S)NC(=O)c1cccs1 | 3.5 | 6.0* | 2.6 | 10.4 | 1.8 | 0.9
CCN1C(=O)CC(c2ccc(OC(C)C)cc2)C1=O (stereo not drawn) | 0.4 | -0.1 | 1.0 | 0.2 | 4.5* | -0.9
O=C(Nc1nccs1)c1ccc(COc2ccccc2)o1 | 1.5 | 2.0 | 3.7 | 11.0* | 2.7 | -0.4
CCCc1ccc(C(O)c2ncc(-c3cccc(C)c3)[nH]2)cc1 (stereo not drawn) | -0.1 | 1.3 | 1.6 | 0.2 | / | -1.5
O=C1CCC(=O)N(O)CCCCCNC(=O)CCC(=O)N(O)CCCCNC(=O)CCC(=O)N(O)CCCCCN1 | -0.4 | -0.7 | -1.6 | 3.0 | 5.3* | -0.2
Cc1ccc2nc(NC(=O)c3ccc(Cl)s3)sc2c1 | 4.0* | 2.8 | 2.3 | 8.0 | 9.8* | -0.2
CN=c1scc(-c2ccccc2F)n1/N=C/c1ccc[nH]1 | -4.5 | -8.3 | -13.8 | -22.9 | -4.5 | -3.3
Cc1ccc(C(=O)NC(=S)NCC2CCCO2)cc1Br (stereo not drawn) | 1.3 | 5.7* | 0.3 | 9.6 | 1.6 | -0.4
COc1cc(C(=O)NNC(=O)C2CC=CCC2C(=O)O)cc(OC)c1OC (stereo not drawn) | 0.6 | 0.3 | 0.1 | -3.7 | 0.4 | 1.9*

Bioassay records deposited in PubChem BioAssay by The Scripps Research Institute Molecular Screening Center.
